Data from PubChem BioAssay (Tox21).
Results filed as inconclusive are left out. A call without a number means that no potency is given here. Calls of active or inactive are those of the source. Unless noted, calls come from the whole dose curve; as a rule, active = well fitted curve in the direction sought with a large enough effect in the repeat runs; inconclusive = weak or mixed curves; inactive = no such curve, though single readings can be large; an effect the other way counts as inactive or inconclusive.

Experiments:
[1] = qHTS assay to identify small molecule antagonists of the glucocorticoid receptor (GR) signaling pathway - cell viability counter screen (AID 720693); note: nearly all actives have a fitted effect of over 55% in size
[2] = qHTS assay for identifying genotoxic compounds that show differential cytotoxicity against isogenic chicken DT40 cell lines with known DNA damage response pathways - wild type cell line (AID 743012); note: nearly all actives have a fitted effect of over 60% in size; note: potency is the fitted concentration of half-maximal effect
Summary of the method: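 Luminescent ATP viability signal (CellTiter-Glo, 30 min RT) recorded after wild type DT40 cells were incubated with compounds for 40 h at 37 C/5% CO2.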

[3] = qHTS assay for identifying genotoxic compounds that show differential cytotoxicity against isogenic chicken DT40 cell lines with known DNA damage response pathways - Rev3 mutant cell line (AID 743014); note: nearly all actives have a fitted effect of over 55% in size; note: potency is the fitted concentration of half-maximal effect
[4] = qHTS assay for identifying genotoxic compounds that show differential cytotoxicity against isogenic chicken DT40 cell lines with known DNA damage response pathways - Rad54/Ku70 mutant cell line (AID 743015); note: nearly all actives have a fitted effect of over 60% in size; note: potency is the fitted concentration of half-maximal effect
[5] = target: Androgen receptor (Homo sapiens) (UniProt P10275); test: qHTS assay to identify small molecule agonists of the androgen receptor (AR) signaling pathway (AID 743036; active = well fitted activation curve with a large enough effect in the signal ratio in the repeat runs, with a control signal flat, not every such curve was filed as active; the % refers to the signal ratio)
Summary of the method: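 In this Tox21 qHTS, 2,000 HEK293 AR-bla cells per well were incubated with compounds for 16 h at 37C and 5% CO2. Fluorescence intensity was recorded 2 h after adding LiveBLAzer B/G FRET substrate at room temperature.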

[6] = target: Androgen receptor (Homo sapiens) (UniProt P10275); test: qHTS assay to identify small molecule agonists of the androgen receptor (AR) signaling pathway using the MDA cell line (AID 743040; note: nearly all actives have a fitted effect of over 20% in size)
Summary of the method: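 Agonist activity is measured as luciferase luminescence in human MDA-kb2 cells whose MMTV reporter responds to both AR and GR. Compounds in DMSO incubate 16 h at 37C, 0% CO2, and ONE-Glo is read after 30 min.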

[7] = qHTS assay to identify small molecule antagonists of the androgen receptor (AR) signaling pathway using the MDA cell line - cell viability counter screen (AID 743041; note: nearly all actives have a fitted effect of over 45% in size)
Summary of the method: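 qHTS viability read-out; MDA-kb2 AR-luc; R1881-stimulated; 16 h exposure at 37C, 0% CO2; CellTiter-Fluor, 30 min; fluorescence intensity.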

[8] = qHTS assay to identify small molecule antagonists of the thyroid receptor (TR) signaling pathway (AID 743065); note: nearly all actives have a fitted effect of over 55% in size; note: potency is the fitted concentration of half-maximal effect
Summary of the method: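 GH3.TRE-Luc rat pituitary cells carrying two TR response elements driving luciferase were plated for 4 h, given compound plus 1 nM T3 (final), and incubated 23.5 h at 37 C. ONE-Glo luminescence measured reporter inhibition; CellTiter-Fluor fluorescence tracked cytotoxicity.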

[9] = target: Estrogen receptor (Homo sapiens) (UniProt P03372); test: qHTS assay to identify small molecule agonists of the estrogen receptor alpha (ER-alpha) signaling pathway (AID 743075; calls by dose curve)
[10] = qHTS assay to identify small molecule antagonists of the estrogen receptor alpha (ER-alpha) signaling pathway using the BG1 cell line - cell viability counter screen (AID 743081);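 note: compound given together with 17beta-estradiol as the ER stimulus; nearly all actives have a fitted effect of over 45% in size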
[11] = test system: thyroid hormone receptor (rat, GH3 cells); test: qHTS assay to identify small molecule agonists of the thyroid receptor (TR) signaling pathway (AID 743066; calls by dose curve)
[12] = target: Estrogen receptor (Homo sapiens) (UniProt P03372); test: qHTS assay to identify small molecule antagonists of the estrogen receptor alpha (ER-alpha) signaling pathway (AID 743069; active = well fitted curve in the direction sought with a large enough effect in the signal ratio in the repeat runs, not every such curve was filed as active; the % refers to the signal ratio)
Summary of the method: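 Screening used a UAS-driven beta-lactamase reporter integrated into HEK293 cells expressing ER-alpha, stimulated with 17beta-estradiol alongside test compounds over 18 hr at 37C; signal came from LiveBLAzer B/G FRET fluorescence.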

[13] = qHTS assay to identify small molecule antagonists of the estrogen receptor alpha (ER-alpha) signaling pathway - cell viability counter screen (AID 743074; calls by dose curve; note: nearly all actives have a fitted effect of over 45% in size)
[14] = target: Estrogen receptor (Homo sapiens) (UniProt P03372); test: qHTS assay to identify small molecule agonists of the estrogen receptor alpha (ER-alpha) signaling pathway using the BG1 cell line (AID 743079); conditions: BG1Luc4E2 cells, ERE-luciferase agonist, 22 h; activation: at 70.3 µM (top of the series); note: nearly all actives have a fitted effect of over 20% in size
[15] = qHTS assay to identify small molecule antagonists of the estrogen receptor alpha (ER-alpha) signaling pathway using the BG1 cell line (AID 743080; calls by dose curve;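 note: BG1 cells stimulated with 17beta-estradiol alongside compound; nearly all actives have a fitted effect of over 25% in size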)
Summary of the method: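 BG1Luc4E2, endogenous ER-alpha, 4xERE-luc; 5 d charcoal-stripped FBS, phenol red free; 24 h plating; cpd + 17beta-estradiol 21.5 h, 37 C/5% CO2; CellTiter-Fluor viability 30 min, then ONE-Glo luciferase 30 min RT.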

[16] = target: Aromatase (Homo sapiens) (UniProt P11511); test: qHTS assay to identify aromatase inhibitors (AID 743083); note: nearly all actives have a fitted effect of over 55% in size
[17] = qHTS assay to identify small molecule antagonists of the androgen receptor (AR) signaling pathway - cell viability counter screen (AID 743033; note: nearly all actives have a fitted effect of over 45% in size)

Estrogen receptor (Homo sapiens), sequence (P03372 whole entry, looked up): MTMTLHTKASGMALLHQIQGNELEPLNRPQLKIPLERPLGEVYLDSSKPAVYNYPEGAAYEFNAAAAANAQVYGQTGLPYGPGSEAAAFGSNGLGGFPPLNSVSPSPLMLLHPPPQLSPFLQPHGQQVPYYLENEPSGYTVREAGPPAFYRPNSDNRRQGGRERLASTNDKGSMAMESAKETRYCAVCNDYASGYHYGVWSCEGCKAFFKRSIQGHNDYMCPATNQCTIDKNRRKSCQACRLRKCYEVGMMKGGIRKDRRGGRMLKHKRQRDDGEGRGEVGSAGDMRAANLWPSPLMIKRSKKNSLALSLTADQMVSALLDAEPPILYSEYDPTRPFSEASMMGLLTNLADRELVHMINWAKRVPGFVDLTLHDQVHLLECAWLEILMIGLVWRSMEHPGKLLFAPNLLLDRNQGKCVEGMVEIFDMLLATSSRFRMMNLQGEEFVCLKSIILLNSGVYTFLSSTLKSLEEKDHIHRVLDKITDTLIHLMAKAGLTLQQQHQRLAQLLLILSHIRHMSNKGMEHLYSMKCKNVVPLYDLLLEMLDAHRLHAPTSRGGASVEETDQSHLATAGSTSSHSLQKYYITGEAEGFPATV
Aromatase (Homo sapiens), sequence (P11511 whole entry, looked up): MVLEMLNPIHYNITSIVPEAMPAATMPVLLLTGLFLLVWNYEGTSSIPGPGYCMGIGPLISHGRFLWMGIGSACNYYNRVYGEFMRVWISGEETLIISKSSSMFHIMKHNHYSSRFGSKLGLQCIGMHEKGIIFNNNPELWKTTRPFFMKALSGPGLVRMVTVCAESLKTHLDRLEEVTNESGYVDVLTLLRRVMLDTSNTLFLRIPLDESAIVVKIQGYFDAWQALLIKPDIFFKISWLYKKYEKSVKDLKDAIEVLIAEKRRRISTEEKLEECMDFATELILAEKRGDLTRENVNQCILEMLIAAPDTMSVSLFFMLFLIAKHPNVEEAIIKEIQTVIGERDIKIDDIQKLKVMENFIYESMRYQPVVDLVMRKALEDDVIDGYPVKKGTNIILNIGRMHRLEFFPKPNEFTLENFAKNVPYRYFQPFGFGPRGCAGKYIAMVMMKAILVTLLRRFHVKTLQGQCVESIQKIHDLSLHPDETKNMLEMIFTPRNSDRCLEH
Androgen receptor (Homo sapiens), sequence (P10275 whole entry, looked up): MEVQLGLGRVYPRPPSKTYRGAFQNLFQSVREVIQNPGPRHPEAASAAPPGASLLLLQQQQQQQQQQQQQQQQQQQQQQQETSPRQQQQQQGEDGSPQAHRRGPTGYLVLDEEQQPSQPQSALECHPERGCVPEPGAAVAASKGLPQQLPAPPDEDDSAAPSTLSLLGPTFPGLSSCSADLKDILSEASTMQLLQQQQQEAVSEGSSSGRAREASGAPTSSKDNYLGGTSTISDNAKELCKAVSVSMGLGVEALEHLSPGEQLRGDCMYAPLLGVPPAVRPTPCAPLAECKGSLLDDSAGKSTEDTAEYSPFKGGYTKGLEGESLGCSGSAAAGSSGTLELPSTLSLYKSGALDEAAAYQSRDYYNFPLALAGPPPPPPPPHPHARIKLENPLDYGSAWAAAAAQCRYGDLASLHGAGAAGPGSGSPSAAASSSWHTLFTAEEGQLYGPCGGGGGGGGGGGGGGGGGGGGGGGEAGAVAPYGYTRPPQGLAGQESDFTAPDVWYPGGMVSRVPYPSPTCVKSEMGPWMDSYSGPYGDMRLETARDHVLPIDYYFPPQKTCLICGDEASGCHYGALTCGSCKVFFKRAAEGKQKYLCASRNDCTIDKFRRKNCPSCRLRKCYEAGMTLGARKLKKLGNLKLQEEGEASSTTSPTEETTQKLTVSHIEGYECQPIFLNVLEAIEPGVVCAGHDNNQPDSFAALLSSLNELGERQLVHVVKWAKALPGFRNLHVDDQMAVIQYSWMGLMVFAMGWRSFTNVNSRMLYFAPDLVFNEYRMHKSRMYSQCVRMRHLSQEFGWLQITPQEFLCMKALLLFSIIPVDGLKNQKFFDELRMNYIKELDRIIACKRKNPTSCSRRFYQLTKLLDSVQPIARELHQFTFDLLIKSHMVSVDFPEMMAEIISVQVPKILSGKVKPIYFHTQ

SMILES | Potency [1] | Potency [2] | Potency [3] | Potency [4] | Potency [5] | Potency [6] | Potency [7] | Potency [8] | Potency [9] | Potency [10] | outcome [11] | Potency [12] | Potency [13] | Potency [14] | Potency [15] | Potency [16] | Potency [17]
CSc1ccc(Oc2ccc(S(N)(=O)=O)cc2CN(C)C)cc1C | inactive | 24.3 µM (active) | 27.3 µM (active) | 61.1 µM (active) | inactive | inactive | inactive | 27.3 µM (active) | inactive | inactive |  |  |  |  |  |  | 
CCCOC(=O)c1ccc(C(=O)OCCC)nc1 | inactive | inactive | inactive | inactive |  | inactive | inactive | inactive | inactive | inactive | inactive | inactive | inactive | inactive | inactive | inactive | 
C/C=C/C=C/CCCCCCCO | inactive | 21.7 µM (active) | 30.6 µM (active) | 24.3 µM (active) |  |  | inactive | 61.1 µM (active) | inactive | inactive | inactive | inactive | inactive | inactive | inactive | inactive | 
Cc1nc2ccccc2s1 | inactive | inactive | inactive | inactive |  |  |  | inactive | inactive | inactive | inactive | inactive | inactive | inactive | inactive | inactive | inactive
CC(C)CCCCCOC(=O)CCCCC(=O)OCCCCCC(C)C | inactive | 61.1 µM (active) | 61.1 µM (active) | 61.1 µM (active) |  |  |  | inactive |  | inactive | inactive |  | inactive |  |  | inactive | inactive
C=C(C)C(=O)OCCOC(=O)CC(C)=O | inactive | inactive | inactive | inactive |  |  |  | inactive |  | inactive | inactive |  | inactive |  |  | inactive | inactive
